According to the supplement of paper PMC6555819:

Test system: RXRa DBDmut IVT, anti-RXR (DBD mutation: RXRa K156A/R161A, NR concentration 90 nM)
Experiment: PBM binding z-score (relative to random genomic background probes); higher = stronger binding; sequences stand for … in GC…GCGATTGACAGCGTAGAATGAAGG
Summary of the method: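 Each nuclear receptor dimer, without ligand, was incubated for 1 h on custom Agilent 4×180K protein-binding microarrays. Binding was detected with antibodies against each partner (one per run), and scanned fluorescence was regression-normalized. The binding z-scores are referenced to random human genomic background probes.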

Sequence	PBM binding z-score
GTACCGAGGTGAATAGGTCGTTGATGAGTAGGCG	-0.0161
ATATGTAGGTTAGCTTGGGTCATTCAGACTAGGC	0.678
TCATATAGGTAATACAGGTGAAAGTAGGCATCTA	1.81
GCTGCTAGGTCAGGTTGGTCAGCTCACGGGTACG	0.658
GCTTGTAGATCAAGGTTCAGAAAGACTAAGCTAA	1.09
CCTCGGAGGACTGAAGGTCAGAGCTGTCCGCTTT	-0.27
ATCTCTAGGTAAAGATAGTTCAGTCAATGCAAAT	0.26
GCGACTGAGGCATCAGCAGGTTACCATAACTTAA	-0.168
ACTAGTTGGTCAGCTGAGGTCACAGACAATTCGG	1.15
AGAATGAGGTTATTAACATCAGGGAATTGCGGTC	1.83
CTACCAAGGTGAACAAAGTCGTTGATTACTATTC	0.695
CCTACTGGGCCAAGGTCATGGATCAGTCAAAGCA	-0.0426
TCATATACGTAATACAGGTGAAAGTCGGCATCTA	1.76
ATCTCTAGGTAACCAAGTTCAGTGAGTGCCGAAC	1.34
TCAAGTAGGTTAGTCGGGGCATTCAGCCAACATA	1.46
TAGCCTAGGTCATTGGCCCAGTATAGTACGCATC	1.51
GCTAGTTGGTCAGTAAAAGTTCACACACCGGTCG	1.07
GCTGCTAGGTCAGGTTGGTCCGCTAACGGGTACG	0.513
CCTAGTCGGTCAGGAGGTCACACACCGGATATGA	0.219
CGTCCAAAGTCAAGGTCAGTGAAAGAGACTCGAA	1.13

Sequence	PBM binding z-score
CCTCACGGGTCACGAGGTTATAGCACGACGAGCG	1.43
TCGAGTAGGTAAGTCGGGGCATTCAGCCAACATA	0.129
CGTCCAAGGTGAAGGTCAGTGAAAGAGACTCGAA	0.585
TCATATAGCTAAATGCTAGGTGAAAGTCCGATCT	0.952
CCTTACGGGTCAAGGATATAGCACGGGTGGTACG	0.465
ACTATTAGTTGACTTAGGGTAACCGATACGACGC	0.853
CCTTATGGGTCAAGGTTATAGCACGGGTGGTACG	0.11
TCATATAGGTAATACATGTGAAAGTCGGCATCTA	1.57
AGTCAAAGTTCAGGACGTGGTAACGTAAAGCACG	2.76
CCTACTGGGCCAAAGGTCAATGATTCCAATGCTC	0.831
CATCCTAGGTCAGGGCCAGTATAGGAGGAACGTT	0.0171
ACTGACAGGTGATGAAGGTAACTCAGGCTATCAT	-0.478
ACAGACAGGTGAGTGAAGATAACTCAGCTGGACG	-0.658
ACTATTAGTTGAGACGAGGACAACCGATAGGTTG	0.0973
TCGAGTAGGTTAGTCGCGGCATTCAGCCAACATA	-0.209
CCTACTGGGCCATCAGGTCATTAATATCAACGTT	0.551
CCGACTGGTGCAAAGGTTACCATACTCAGTACGA	0.63
TTACCAAGGTGAGGTGAGGTCGTTGATCCAACTC	0.267
CCGAGTAGGGTATGGGGCATTCAGGCAACGGTGA	-0.938
CCTGCTAGGTCGATGGTCAGCTAAAGCAGCTCGC	0.224
